This is a sample that favours compounds with a hit; in the whole collection about 2.3% have one here.
MBD2 DNA inh – inhibitors of MBD2 binding to methylated DNA, primary screen, biochemical, TR-FRET, DNA-binding domain, human; AID 686964, 2013; 0.31% of 370,000 active; inhibition, % at 4.4 µM; MBD2 binding to methylated oligonucleotide; in the data active = inhibition above about 13%
PLCg1 inh – PLC-gamma1 enzyme inhibitors, primary screen, biochemical, fluorescence, purified enzyme; 1-phosphatidylinositol 4,5-bisphosphate phosphodiesterase gamma-1 (Homo sapiens), P19174; fluorogenic substrate; inhibition, % at 12.2 µM; 0.84% of 370,000 active; in the data active = inhibition above about 9.5%
PLCb3 inh – human PLC-beta3 inhibitors, primary screen, biochemical, fluorescence | 0.18% of 370,000 active | Purified PLC-beta3, fluorogenic substrate | 1-phosphatidylinositol 4,5-bisphosphate phosphodiesterase beta-3 (Homo sapiens), Q01970 | inhibition, % at 12.2 µM; in the data active = inhibition above about 11%
Target sequence (Q01970 whole entry, looked up): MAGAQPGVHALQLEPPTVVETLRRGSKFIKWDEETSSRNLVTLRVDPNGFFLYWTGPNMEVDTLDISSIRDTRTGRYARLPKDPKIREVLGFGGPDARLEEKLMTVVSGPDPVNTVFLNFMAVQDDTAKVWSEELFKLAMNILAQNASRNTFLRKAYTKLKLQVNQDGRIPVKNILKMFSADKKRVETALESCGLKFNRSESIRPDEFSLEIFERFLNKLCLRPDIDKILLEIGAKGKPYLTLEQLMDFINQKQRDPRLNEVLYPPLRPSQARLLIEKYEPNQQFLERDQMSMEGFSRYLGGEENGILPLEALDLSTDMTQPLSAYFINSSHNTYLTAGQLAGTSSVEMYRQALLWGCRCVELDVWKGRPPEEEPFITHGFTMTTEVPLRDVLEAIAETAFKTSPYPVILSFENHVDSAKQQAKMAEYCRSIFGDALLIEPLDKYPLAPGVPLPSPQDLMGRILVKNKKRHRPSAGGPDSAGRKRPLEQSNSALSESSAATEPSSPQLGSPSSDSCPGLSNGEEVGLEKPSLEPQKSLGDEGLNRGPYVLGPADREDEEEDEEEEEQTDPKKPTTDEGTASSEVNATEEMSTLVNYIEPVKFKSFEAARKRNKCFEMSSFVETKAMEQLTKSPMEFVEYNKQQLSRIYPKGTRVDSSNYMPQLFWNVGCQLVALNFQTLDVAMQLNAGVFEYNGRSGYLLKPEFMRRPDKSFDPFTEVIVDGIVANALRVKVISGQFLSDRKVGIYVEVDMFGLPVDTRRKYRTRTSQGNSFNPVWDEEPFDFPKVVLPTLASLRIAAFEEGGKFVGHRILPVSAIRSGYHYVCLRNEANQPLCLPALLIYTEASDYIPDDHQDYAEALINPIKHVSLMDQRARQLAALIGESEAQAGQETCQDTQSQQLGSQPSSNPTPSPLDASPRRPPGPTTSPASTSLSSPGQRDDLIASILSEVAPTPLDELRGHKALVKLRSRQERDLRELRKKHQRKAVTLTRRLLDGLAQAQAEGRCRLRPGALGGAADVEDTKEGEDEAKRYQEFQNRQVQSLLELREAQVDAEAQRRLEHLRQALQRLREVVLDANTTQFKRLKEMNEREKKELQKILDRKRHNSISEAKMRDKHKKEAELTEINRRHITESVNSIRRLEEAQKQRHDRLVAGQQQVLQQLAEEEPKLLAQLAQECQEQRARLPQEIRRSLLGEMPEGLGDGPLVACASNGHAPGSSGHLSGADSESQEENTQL
UHRF1 binding – UHRF1 methylated DNA binding inhibitors, primary screen, counter-screen for MBD2 inhibitor project, biochemical, TR-FRET, human UHRF1, single concentration; E3 ubiquitin-protein ligase UHRF1 (Homo sapiens), Q96T88; UHRF1 binding to methylated oligo; inhibition, % at 4.4 µM; 0.75% of 370,000 active; AID 687016, 2013;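 also: UHRF1 SRA domain binding a hemimethylated CpG hairpin DNA probe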
LEDGF integ inh – blockers of LEDGF/p75-dependent integrase strand transfer – biochemical, TR-FRET, high throughput, primary screen. inhibition, % at 3.7 µM. TR-FRET IN-LEDGF/p75 DNA integration, Eu/Cy5. HIV-1 integrase (with human LEDGF/p75). 0.64% of 370,000 active;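 active = inhibition above the screen-wide mean plus 3 SD, cut at about 13% in these data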;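 also: signal is the Cy5 over europium emission ratio at 671 and 618 nm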
UHRF1 ctr MBD2 – UHRF1 methylated DNA binding inhibitors, counter-screen for MBD2 inhibitor project, biochemical, TR-FRET, human UHRF1 | UHRF1 binding to methylated oligonucleotide | inhibition, % at 4.4 µM | shares compounds with MBD2 DNA inh | 25% of 1,000 active;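 also: UHRF1 SRA domain binding a labeled hemimethylated CpG hairpin DNA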
MBD2 confirm – inhibitors of MBD2 binding to methylated DNA, confirmation, biochemical, TR-FRET, DNA-binding domain, human | AID 720531, 2013 | 26% of 1,000 active | inhibition, % at 4.4 µM | shares compounds with MBD2 DNA inh | TR-FRET MBD2-DBD binding to methylated oligonucleotide; in the data active = inhibition above about 14%
Numbers stand for hits; – = inactive; · = no result given. Rule as the data show it, unless noted: active = inhibition above about 21%; inactive = the rest.

SMILES	MBD2 DNA inh	PLCg1 inh	PLCb3 inh	UHRF1 binding	LEDGF integ inh	UHRF1 ctr MBD2	MBD2 confirm
CCNC(=O)C1(C)CCN(Cc2ccc(OC(F)(F)F)cc2)C1 (configuration not stated)	29.1	–	–	–	–	–	–
CNC(=O)C[C@@H]1CC[C@@H]2[C@H](COc3ccc(NC(=O)c4cccc(F)c4)cc3C(=O)N2C)O1	–	–	–	–	–	·	·
O=C(c1cccs1)C1CCN(c2ncnc3sccc23)CC1	–	–	–	–	–	·	·
Cn1c(=O)c2c(ncn2CC2OCCO2)n(C)c1=O	35.0	–	–	–	–	–	–
O=C1C=C(c2ccc(C(=O)O)cc2)C[C@@H](c2ccc3c(c2)OCO3)C1	15.7	–	–	–	–	–	–
COC(=O)c1cc(-c2cccc([N+](=O)[O-])c2)c2c(=O)[nH]c(=O)n(C)c2n1	13.5	–	–	23.0	–	–	–
CCN(C[C@H]1N[C@@](C)(C(=O)OC)[C@H]2C(=O)N(C)C(=O)[C@@H]12)C(=O)Nc1ccc(C(F)(F)F)cc1	14.8	–	–	21.6	–	–	–
COc1ccc(-c2nnn(CCC(=O)O)n2)cc1	36.0	–	–	–	–	–	–
O=C(Nc1nnc(SCC(=O)N2CCCCC2)s1)c1c(F)cccc1F	32.9	–	–	–	–	–	–
CC(C)C[C@@H](CNCC(=O)[C@H](CC(C)C)NC(=O)c1[nH]cnc1C(=O)N[C@@H](C)CN)NC(=O)c1nc[nH]c1C(=O)N[C@@H](Cc1ccccc1)C(=O)O	–	–	–	–	–	·	·
CCOC(=O)N1CCN(C(=O)C[C@H]2C[C@@]3(C(=O)OC)C(=C[C@H](C(C)C)O[C@@H]3C3CC3)N(CCc3ccc(OC)c(OC)c3)C2=O)CC1	–	–	–	–	–	·	·
C#CCOCCOCCOCCNc1nc(N2CCOCC2)nc(N2CCN(C(=O)CCCCCCCCCCNC(=O)[C@@H](CCC(=O)O)n3cc(CCCCCN)nn3)CC2)n1	–	–	–	–	–	·	·
C=CCn1c(C)cc(C(=O)CSc2nc3ccccc3c(=O)[nH]2)c1C	–	–	–	–	–	·	·
CC1CN(Cc2c(O)ccc3c(=O)c(-c4ccccc4)coc23)CC(C)O1 (configuration not stated)	–	–	–	–	–	·	·
CC(C(=O)Nc1cccnc1)C1Sc2ccccc2NC1=O (configuration not stated)	77.6	–	–	–	–	–	–
C=Cc1c(C)c2cc3[nH]c(cc4nc(cc5nc(cc1[nH]2)C(C)=C5CCC(=O)O)C(CCC(=O)O)=C4C)c(C)c3C=C	47.4	–	–	75.5	85.3	97.0	67.2
COC(=O)C1CN(Cc2cn(CCOC(C)=O)nn2)CCS(=O)(=O)N1Cc1ccc(C)cc1 (configuration not stated)	–	–	–	–	–	·	·
CC(C)CN1C(=O)C[C@@]2(C(=O)N(C)c3ccc(NS(=O)(=O)C4CC4)cc32)C1c1ccccc1 (some centres not stated)	15.2	–	–	–	–	–	–
COc1cccc(C(=O)N2CCC(Oc3cccnc3)CC2)c1	–	–	–	–	–	·	·
CC(=O)Nc1ccccc1-c1ccc(C)o1	18.5	–	–	–	–	–	–
NNC(=S)NCc1ccccc1	–	–	–	–	–	·	·
O=C(CSc1cccc[n+]1[O-])Nc1cc([N+](=O)[O-])ccc1Cl	13.4	–	–	–	–	–	–
CC1CCCCC1NC(=O)CSc1nncs1 (configuration not stated)	13.7	–	–	–	–	–	–
CCOC(=O)C1=c2s/c(=C\c3ccncc3)c(=O)n2C(N)=C(C(=O)OC)C1c1ccncc1 (configuration not stated)	–	–	–	–	–	·	·
COc1cccc(NC(=S)NC(=O)/C=C/c2ccco2)c1	–	–	–	–	–	·	·
SMILES	MBD2 DNA inh	PLCg1 inh	PLCb3 inh	UHRF1 binding	LEDGF integ inh	UHRF1 ctr MBD2	MBD2 confirm
O=C(c1ccccc1F)c1cc2c(cc1[N+](=O)[O-])OCCO2	14.6	–	–	–	–	–	–
COCCCNC(=O)c1cc2c(=O)n3cccc(C)c3nc2n(C(C)C)c1=N	13.6	–	–	21.6	–	–	–
Cc1ccc(-n2c(SCc3cccc(F)c3)nc3sc4c(c3c2=O)CCCC4)cc1	–	–	–	–	–	·	·
O=C(COC(=O)c1ccccc1O)NCCc1c[nH]c2ccccc12	–	–	–	–	–	·	·
c1ccc(CN2CCN(c3ncnc4sccc34)CC2)cc1	–	–	–	–	–	·	·
Cn1c(SCC(=O)c2c(N)n(C)c(=O)n(C)c2=O)nnc1-c1ccccc1F	32.1	–	–	–	–	–	–
Cc1c(NC(=O)C2CCCN(S(=O)(=O)c3c(C(C)C)cc(C(C)C)cc3C(C)C)C2)c(=O)n(-c2ccccc2)n1C (configuration not stated)	–	–	–	–	–	·	·
Cc1cc(NCCCCCCCNc2cc(C)nc3cc([N+](=O)[O-])ccc23)c2ccc([N+](=O)[O-])cc2n1	20.6	–	–	30.3	–	38.0	49.3
Cc1ccc(C2NC(=S)NC3=C2C(=O)CCC3)cc1 (configuration not stated)	13.8	–	–	24.4	–	–	–
O=C(COc1ccc2ccccc2c1Br)Nn1cnnc1	19.2	–	–	–	–	–	–
COc1ccc(OC)c(S(=O)(=O)Nc2cccc3c(O)cccc23)c1	–	–	–	–	–	·	·
COc1ccccc1N1CCN(C(=O)C(C)CS(=O)(=O)c2ccc3c(c2)NC(=O)CS3)CC1 (configuration not stated)	76.5	–	–	82.7	56.7	–	–
CCN(CC(=O)NC1CCS(=O)(=O)C1)C(=O)COc1ccccc1-c1ccccc1 (configuration not stated)	–	–	–	–	–	·	·
S=C(NCc1ccccc1)NCc1cccc(Cl)c1	–	–	–	–	–	·	·
CC1=CN2C(=N)/C(=C/c3ccco3)C(=O)N=C2S1	–	–	–	–	–	·	·
N=c1oc2cc(O)ccc2cc1C(=O)Nc1ccc(Cl)cc1	14.2	–	–	–	–	–	–
CCOc1c(C(N)=O)cc([N+](=O)[O-])cc1[N+](=O)[O-]	–	–	–	–	–	·	·
COc1cccc(-c2cc(C(=O)NC3CCCC3)no2)c1	16.3	–	–	–	–	–	–
CCN(c1ccccc1)S(=O)(=O)c1cccc(C(=O)NCC2(N(C)C)CCCCC2)c1	22.7	–	–	–	–	–	–
CC1=NN(c2ccc(F)cc2)C(=O)C1C(c1cccc(O)c1)c1c(C)[nH]n(-c2ccc(F)cc2)c1=O (configuration not stated)	19.3	18.2	12.2	–	39.0	–	–
COc1cccc(C(=O)NC2CC3CCCC(C2)N3CC(=O)Nc2ccccc2)c1 (configuration not stated)	13.2	–	–	–	–	–	–
C=CCn1cccc(C(=O)Nc2ccc(C)c(C)c2)c1=O	–	–	–	–	–	·	·

Source: PubChem (The Scripps Research Institute Molecular Screening Center)
